Measured values published in PubChem BioAssay (NCATS).
Inconclusive results are not listed. A call without a number means that no potency is given here. Calls of active or inactive are those of the source. Calls come from the whole dose curve; as a rule, active = well fitted curve in the direction sought with a large enough effect; inconclusive = small, poorly fitted or top-dose-only effect, or another doubt; inactive = no such curve, though single readings can be large; an effect the other way counts as inactive or inconclusive.

Key:
[1] = Quantitative High-Throughput drug screen in 47 multiple myeloma cell lines against the NCATS MIPE library collection: OCIMY1_PLB cell viability assay (AID 1918979); conditions: OCI-MY1 myeloma viability, CellTiter-Glo ATP, 48 h; series mostly up to 45.8 µM; note: nearly all actives have a fitted effect of over 35% in size
Outline: (§1)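 qHTS format: cells plated (500/well), pin-dosed with MIPE 4.0 compounds, kept 48 h at 37 °C. Readout was CellTiter-Glo luminescence, median RLU.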

[2] = Quantitative High-Throughput drug screen in 47 multiple myeloma cell lines against the NCATS MIPE library collection: MM1S_ATCC cell viability assay (AID 1918980); conditions: MM1S myeloma viability, CellTiter-Glo ATP luminescence, 48 h; series mostly up to 45.8 µM; note: nearly all actives have a fitted effect of over 45% in size; note: potency is the fitted concentration of half-maximal effect
Outline: as §1

[3] = Quantitative High-Throughput drug screen in 47 multiple myeloma cell lines against the NCATS MIPE library collection: LP1_DSMZ cell viability assay (AID 1918982); conditions: LP1 myeloma viability, CellTiter-Glo ATP luminescence, 48 h; series mostly up to 45.8 µM; note: nearly all actives have a fitted effect of over 35% in size; note: potency is the fitted concentration of half-maximal effect
Outline: as §1

[4] = Quantitative High-Throughput drug screen in 47 multiple myeloma cell lines against the NCATS MIPE library collection: KMS28PE_JCRB cell viability assay (AID 1918983); conditions: KMS28PE multiple myeloma viability, CellTiter-Glo ATP, 48 h; series mostly up to 45.8 µM; note: nearly all actives have a fitted effect of over 35% in size; note: potency is the fitted concentration of half-maximal effect
Outline: as §1

[5] = Quantitative High-Throughput drug screen in 47 multiple myeloma cell lines against the NCATS MIPE library collection: L363_DSMZ cell viability assay (AID 1918984); conditions: L363 myeloma viability, CellTiter-Glo ATP luminescence, 48 h; series mostly up to 45.8 µM; note: nearly all actives have a fitted effect of over 40% in size; note: potency is the fitted concentration of half-maximal effect
Outline: as §1

[6] = Quantitative High-Throughput drug screen in 47 multiple myeloma cell lines against the NCATS MIPE library collection: KMS34_JCRB cell viability assay (AID 1918985); conditions: KMS34 myeloma viability, CellTiter-Glo ATP luminescence, 48 h; series mostly up to 45.8 µM; note: nearly all actives have a fitted effect of over 40% in size
Outline: as §1

[7] = Quantitative High-Throughput drug screen in 47 multiple myeloma cell lines against the NCATS MIPE library collection: OPM1_PLB cell viability assay (AID 1918989); conditions: CellTiter-Glo, 48 h; series mostly up to 45.8 µM; note: nearly all actives have a fitted effect of over 40% in size; note: potency is the fitted concentration of half-maximal effect
Outline: as §1

[8] = Quantitative High-Throughput drug screen in 47 multiple myeloma cell lines against the NCATS MIPE library collection: XG6_PLB cell viability assay (AID 1919865); conditions: XG6 myeloma viability, CellTiter-Glo ATP luminescence, 48 h; series mostly up to 45.8 µM; note: nearly all actives have a fitted effect of over 40% in size; note: potency is the fitted concentration of half-maximal effect
Outline: as §1

[9] = Quantitative High-Throughput drug screen in 47 multiple myeloma cell lines against the NCATS MIPE library collection: XG1_PLB cell viability assay (AID 1919866); conditions: CellTiter-Glo ATP, 48 h; series mostly up to 45.8 µM; note: nearly all actives have a fitted effect of over 35% in size; note: potency is the fitted concentration of half-maximal effect
Outline: as §1

[10] = Quantitative High-Throughput drug screen in 47 multiple myeloma cell lines against the NCATS MIPE library collection: VP6_DJ cell viability assay (AID 1919867); conditions: ATP luminescence, 48 h; series mostly up to 45.8 µM
Outline: as §1

[11] = Quantitative High-Throughput drug screen in 47 multiple myeloma cell lines against the NCATS MIPE library collection: NCIH929_DSMZ cell viability assay (AID 1918978); conditions: NCI-H929 myeloma viability, CellTiter-Glo ATP, 48 h; series mostly up to 45.8 µM; note: nearly all actives have a fitted effect of over 35% in size; note: potency is the fitted concentration of half-maximal effect
Outline: as §1

[12] = Quantitative High-Throughput drug screen in 47 multiple myeloma cell lines against the NCATS MIPE library collection: MM1R_ATCC cell viability assay (AID 1918981); conditions: MM1R multiple myeloma cells, CellTiter-Glo viability, 48 h; series mostly up to 45.8 µM; note: nearly all actives have a fitted effect of over 35% in size; note: potency is the fitted concentration of half-maximal effect
Outline: as §1

[13] = Quantitative High-Throughput drug screen in 47 multiple myeloma cell lines against the NCATS MIPE library collection: OCIMY5_PLB cell viability assay (AID 1918988); conditions: OCI-MY5 myeloma viability, ATP luminescence, 48 h; series mostly up to 45.8 µM; note: nearly all actives have a fitted effect of over 65% in size; note: potency is the fitted concentration of half-maximal effect
Outline: as §1

[14] = Quantitative High-Throughput drug screen in 47 multiple myeloma cell lines against the NCATS MIPE library collection: SKMM1_PLB cell viability assay (AID 1919863); conditions: SKMM1 myeloma viability, CellTiter-Glo ATP, 48 h; viability: hits give low values; note: nearly all actives have a fitted effect of over 35% in size; note: potency is the fitted concentration of half-maximal effect
Outline: as §1

[15] = Quantitative High-Throughput drug screen in 47 multiple myeloma cell lines against the NCATS MIPE library collection: OCIMY7_PLB cell viability assay (AID 1918987); conditions: OCI-MY7 myeloma viability, CellTiter-Glo ATP, 48 h; viability (% of DMSO): at 45.8 µM (top of the series); note: nearly all actives have a fitted effect of over 65% in size; note: potency is the fitted concentration of half-maximal effect
Outline: as §1

[16] = Quantitative High-Throughput drug screen in 47 multiple myeloma cell lines against the NCATS MIPE library collection: U266_ATCC cell viability assay (AID 1919864); conditions: U266 myeloma viability, CellTiter-Glo ATP luminescence, 48 h; series mostly up to 45.8 µM; note: nearly all actives have a fitted effect of over 35% in size; note: potency is the fitted concentration of half-maximal effect
Outline: as §1

[17] = Quantitative High-Throughput drug screen in 47 multiple myeloma cell lines against the NCATS MIPE library collection: MOLP8_DSMZ cell viability assay (AID 1918977); conditions: MOLP8 myeloma viability, CellTiter-Glo ATP luminescence, 48 h; series mostly up to 45.8 µM; note: nearly all actives have a fitted effect of over 45% in size
Outline: as §1

With `CCC(CC)[C@H](NC(C)=O)[C@@H]1[C@H](O)[C@@H](C(=O)O)C[C@@H]1N=C(N)N` as the compound, how does the Potency [1] read?
Its Potency is “inactive”.

What about the Potency [2] of the same compound?
Its Potency is “inactive”.

What about the Potency [3] of the same compound?
The Potency was “inactive”.

And the Potency [4]?
The Potency was “inactive”.

What about the Potency [5] of the same compound?
The Potency was “inactive”.

What about the Potency [6] of the same compound?
Its Potency is “inactive”.

What about the Potency [7] of the same compound?
Its Potency is “inactive”.

What about the Potency [8] of the same compound?
The Potency was “inactive”.

And the Potency [9]?
The Potency was “inactive”.

What about the Potency [10] of the same compound?
Its Potency is 4.18 µM (active).

Which Potency [11] does the source give for `CN1[C@@H]2CCC[C@@H]1CC(NC(=O)c1nn(C)c3ccccc13)C2` (stereo not given in full) here?
Its Potency is “inactive”.

What about the Potency [2] of the same compound?
Its Potency is “inactive”.

And the Potency [12]?
The Potency was “inactive”.

What about the Potency [3] of the same compound?
The Potency was “inactive”.

And the Potency [4]?
Its Potency is “inactive”.

What about the Potency [5] of the same compound?
The Potency was “inactive”.

And the Potency [6]?
Its Potency is “inactive”.

What about the Potency [13] of the same compound?
Its Potency is “inactive”.

And the Potency [7]?
Its Potency is “inactive”.

What about the viability [14] of the same compound?
The viability was 111% (inactive).

What about the Potency [8] of the same compound?
The Potency was “inactive”.

And the Potency [9]?
Its Potency is “inactive”.

For `CO[C@H]1C(=O)[C@]2(C)[C@@H](OC)C[C@H]3OC[C@@]3(OC(C)=O)[C@H]2[C@H](OC(=O)c2ccccc2)[C@]2(O)C[C@H](OC(=O)[C@H](O)[C@@H](NC(=O)OC(C)(C)C)c3ccccc3)C(C)=C1C2(C)C`, which Potency [11] is on record?
Its Potency is “inactive”.

And the Potency [12]?
Its Potency is “inactive”.

And the Potency [3]?
Its Potency is “inactive”.

And the Potency [6]?
Its Potency is “inactive”.

And the Potency [15]?
Its Potency is “inactive”.

And the Potency [13]?
The Potency was “inactive”.

What about the Potency [7] of the same compound?
Its Potency is “inactive”.

What about the viability [14] of the same compound?
The viability was 65.2% (inactive).

With `COc1ccc2c(Oc3ccc(NC(=O)c4c(C)n(CC(C)(C)O)n(-c5ccccc5)c4=O)nc3)ccnc2c1` as the compound, how does the Potency [11] read?
Its Potency is “inactive”.

What about the Potency [1] of the same compound?
The Potency was “inactive”.

And the Potency [12]?
The Potency was “inactive”.

What about the Potency [3] of the same compound?
Its Potency is “inactive”.

And the Potency [6]?
The Potency was “inactive”.

And the Potency [13]?
Its Potency is 26.4 µM (active).

What about the Potency [7] of the same compound?
The Potency was “inactive”.

What about the Potency [16] of the same compound?
The Potency was “inactive”.

Which results are given for `Clc1cc(Cl)cc(CNc2ncncc2-c2ccc3c(c2)OCO3)c1`?
Potency [17]: inactive; Potency [13]: 20.9 µM (active); Potency [7]: 20.9 µM (active); Potency [14]: 16.6 µM (active); Potency [16]: inactive

For `COc1cc(N2CCC(N3CCN(C)CC3)CC2)ccc1Nc1ncc(Cl)c(Nc2ccccc2S(=O)(=O)C(C)C)n1`, which Potency [1] is on record?
Its Potency is “inactive”.

What about the Potency [15] of the same compound?
Its Potency is 0.264 µM (active).

For `COc1ccc2cccc(CCNC(C)=O)c2c1`, which Potency [11] is on record?
The Potency was “inactive”.

And the Potency [1]?
The Potency was “inactive”.

And the Potency [12]?
The Potency was “inactive”.

And the Potency [3]?
Its Potency is “inactive”.

And the Potency [4]?
The Potency was “inactive”.

And the Potency [5]?
Its Potency is “inactive”.

What about the Potency [15] of the same compound?
The Potency was “inactive”.

What about the viability [14] of the same compound?
Its viability is 129% (inactive).

What about the Potency [8] of the same compound?
The Potency was “inactive”.

And the Potency [9]?
The Potency was “inactive”.

And the Potency [10]?
The Potency was 5.26 µM (active).

With `CCNc1cc(NC2CCC(O)CC2)nc(Nc2ccc3c(ccn3Cc3ccccc3)c2)n1` (stereo not given) as the compound, how does the Potency [3] read?
The Potency was 20.9 µM (active).

What about the Potency [15] of the same compound?
Its Potency is 16.6 µM (active).

And the Potency [7]?
Its Potency is 29.6 µM (active).

And the Potency [14]?
The Potency was 18.7 µM (active).

And the Potency [8]?
The Potency was 20.9 µM (active).

And the Potency [9]?
Its Potency is 23.5 µM (active).

Which results are given for `O=c1cc(-c2cccc3c2Sc2ccccc2S3)oc(N2CCOCC2)c1`?
Potency [11]: 18.7 µM (active); Potency [1]: inactive; Potency [2]: 18.7 µM (active); Potency [12]: 23.5 µM (active); Potency [13]: 20.9 µM (active); Potency [7]: 26.4 µM (active); Potency [14]: 18.7 µM (active); Potency [8]: 18.7 µM (active); Potency [9]: 18.7 µM (active); Potency [10]: 14.8 µM (active)

What does the source list for `Clc1ccc(COC(Cn2ccnc2)c2ccc(Cl)cc2Cl)cc1` (stereo not given)?
Potency [17]: inactive; Potency [9]: 18.7 µM (active); Potency [10]: 20.9 µM (active)

For `C=C1C(=O)OC(CCCCCCCC)C1C(=O)O` (stereo not given), which Potency [17] is on record?
Its Potency is “inactive”.

And the Potency [3]?
The Potency was “inactive”.

What about the Potency [4] of the same compound?
Its Potency is “inactive”.

And the Potency [5]?
Its Potency is “inactive”.

What about the Potency [6] of the same compound?
Its Potency is “inactive”.

And the Potency [15]?
The Potency was 11.8 µM (active).

What about the Potency [7] of the same compound?
Its Potency is 20.9 µM (active).

What about the Potency [8] of the same compound?
The Potency was 20.9 µM (active).

What about the Potency [9] of the same compound?
Its Potency is 14.8 µM (active).

Which results are given for `COC(=O)N[C@H](C(=O)N1CCC[C@@H]1c1ncc(-c2ccc(-c3ccc(-c4cnc([C@@H]5CCCN5C(=O)[C@@H](NC(=O)OC)C(C)C)[nH]4)cc3)cc2)[nH]1)C(C)C`?
Potency [11]: 26.4 µM (active); Potency [12]: 26.4 µM (active); Potency [3]: 18.7 µM (active); Potency [5]: 29.6 µM (active); Potency [15]: 18.7 µM (active); Potency [8]: 26.4 µM (active)

Which Potency [11] does the source give for `Cc1c[nH]c(C=C2C(=O)Nc3ccccc32)c1CCC(=O)O` here?
Its Potency is “inactive”.

What about the Potency [1] of the same compound?
The Potency was “inactive”.

What about the Potency [4] of the same compound?
Its Potency is 23.5 µM (active).

And the Potency [5]?
The Potency was “inactive”.

What about the Potency [13] of the same compound?
Its Potency is 20.9 µM (active).

And the Potency [7]?
The Potency was 0.833 µM (active).

And the Potency [16]?
Its Potency is “inactive”.

What about the Potency [8] of the same compound?
The Potency was “inactive”.

With `COc1ccc(C2Sc3ccccc3N(CCN(C)C)C(=O)C2OC(C)=O)cc1` (stereo not given) as the compound, how does the Potency [1] read?
Its Potency is “inactive”.

And the Potency [2]?
Its Potency is 18.7 µM (active).

What about the Potency [12] of the same compound?
Its Potency is “inactive”.

And the Potency [3]?
Its Potency is 0.0017 µM (active).

What about the Potency [5] of the same compound?
The Potency was “inactive”.

What about the Potency [6] of the same compound?
Its Potency is “inactive”.

And the Potency [13]?
Its Potency is 10.5 µM (active).

What about the Potency [7] of the same compound?
The Potency was “inactive”.

What about the Potency [16] of the same compound?
The Potency was 16.6 µM (active).

What about the Potency [8] of the same compound?
The Potency was “inactive”.

And the Potency [9]?
Its Potency is “inactive”.

For `CN(C)CCC=C1c2ccccc2COc2ccc(CC(=O)O)cc21`, which Potency [12] is on record?
The Potency was “inactive”.

What about the Potency [3] of the same compound?
Its Potency is “inactive”.

What about the Potency [6] of the same compound?
The Potency was “inactive”.

And the Potency [7]?
The Potency was “inactive”.

What about the viability [14] of the same compound?
Its viability is 114% (inactive).

What about the Potency [9] of the same compound?
Its Potency is 20.9 µM (active).
